The text below walks through data of PubChem BioAssay (Tox21).

A short description of assay [1]: qHTS RealTime-Glo MT Cell Viability Assay in HEK293 cells - 16 hour (AID 1224872). Further: nearly all actives have a fitted effect of over 50% in size. Further: potency means the concentration at half of the fitted maximal effect. On activity change, negative = cytotoxicity: top concentration of the series differs between compounds. An outline of the steps: (§1)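 Cells + reagent dispensed (600 cells/well, HEK293) → 5 h at 37 C/5% CO2 → 23 nL compound in DMSO pinned → 40 h at 37 C → luminescence read at 0, 8, 16, 24, 32, 40 h.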
Assay [2] is described as follows: qHTS RealTime-Glo MT Cell Viability Assay in HepG2 cells - 8 hour (AID 1224873). Further: nearly all actives have a fitted effect of over 55% in size. Further: potency means the concentration at half of the fitted maximal effect. An outline of the steps:
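Real-time viability: cells seeded at 600 per well together with NanoLuc and cell-permeant prosubstrate, compounds added after 5 h incubation. Luminescence tracked at 0, 8, 16, 24, 32 and 40 h of exposure.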
For orientation: qHTS replaces the single test concentration by a dilution series.

Assay [3] in a line: qHTS RealTime-Glo MT Cell Viability Assay in HEK293 cells - 40 hour (AID 1224874). Further: nearly all actives have a fitted effect of over 50% in size. Further: potency means the concentration at half of the fitted maximal effect. Conditions: RealTime-Glo luminescence; max response: active compounds read low. An outline of the steps: (§2)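 600 HEK293 cells per well, dispensed already mixed with RealTime-Glo MT reagents. Compound dosing came 5 h later. The same wells were read for luminescence at 0, 8, 16, 24, 32 and 40 h of exposure at 37 C.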

Assay [4] in a line: A CellTox Green Cytotoxicity Assay to monitor cytotoxicity in HEK293 cells - 24 hour (AID 1224875). Further: nearly all actives have a fitted effect of over 45% in size. Further: potency means the concentration at half of the fitted maximal effect. On activity change: series mostly up to about 77 µM. An outline of the steps: (§3)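 Dead-cell fluorescence measured kinetically: asymmetric cyanine dye, HEK293, 600 cells/well, 5 h settle, 23 nL cpd/DMSO, 37 C, reads 0–40 h every 8 h.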
The nature of assay [5]: A CellTox Green Cytotoxicity Assay to monitor cytotoxicity in HepG2 cells - 16 hour (AID 1224876). Further: nearly all actives have a fitted effect of over 45% in size. Further: potency means the concentration at half of the fitted maximal effect. The procedure, abridged: (§4)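 First, HepG2 cells (600/well) mixed with reagent were plated; second, after 5 h at 37 C they received compounds via pintool; third, fluorescence was measured at 0 h through 40 h at 8 h intervals.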
A short description of assay [6]: qHTS RealTime-Glo MT Cell Viability Assay in HepG2 cells - 32 hour (AID 1224877). Further: nearly all actives have a fitted effect of over 55% in size. Further: potency means the concentration at half of the fitted maximal effect. The procedure, abridged:
(§5)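 Real-time, nonlytic viability: 600 HepG2 cells/well mixed with NanoLuc enzyme plus prosubstrate; 5 h settle, compound (DMSO) added by pintool; luminescence monitored over 40 h at 37 C.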

A short description of assay [7]: A CellTox Green Cytotoxicity Assay to monitor cytotoxicity in HepG2 cells - 24 hour (AID 1224878). Further: nearly all actives have a fitted effect of over 45% in size. Further: potency means the concentration at half of the fitted maximal effect. The procedure, abridged:
as §4

A short description of assay [8]: A CellTox Green Cytotoxicity Assay to monitor cytotoxicity in HepG2 cells - 40 hour (AID 1224879). Further: nearly all actives have a fitted effect of over 40% in size. Further: potency means the concentration at half of the fitted maximal effect. An outline of the steps: as §4
The nature of assay [9]: qHTS RealTime-Glo MT Cell Viability Assay in HEK293 cells - 0 hour (AID 1224880). Further: nearly all actives have a fitted effect of over 45% in size. Further: potency means the concentration at half of the fitted maximal effect. On activity change, negative = cytotoxicity: top concentration of the series differs between compounds. The procedure, abridged:
as §2

Assay [10] in a line: A CellTox Green Cytotoxicity Assay to monitor cytotoxicity in HepG2 cells - 0 hour (AID 1224882). Further: nearly all actives have a fitted effect of over 35% in size. Further: potency means the concentration at half of the fitted maximal effect. An outline of the steps: as §4
The nature of assay [11]: A CellTox Green Cytotoxicity Assay to monitor cytotoxicity in HepG2 cells - 32 hour (AID 1224883). Further: nearly all actives have a fitted effect of over 50% in size. Further: potency means the concentration at half of the fitted maximal effect. An outline of the steps: as §4
Assay [12] in a line: A CellTox Green Cytotoxicity Assay to monitor cytotoxicity in HEK293 cells - 8 hour (AID 1224884). Further: nearly all actives have a fitted effect of over 35% in size. Further: potency means the concentration at half of the fitted maximal effect. The procedure, abridged: as §3
The nature of assay [13]: qHTS RealTime-Glo MT Cell Viability Assay in HepG2 cells - 16 hour (AID 1224885). Further: nearly all actives have a fitted effect of over 50% in size. Further: potency means the concentration at half of the fitted maximal effect. An outline of the steps:
as §5

Assay [14] is described as follows: qHTS RealTime-Glo MT Cell Viability Assay in HEK293 cells - 24 hour (AID 1224886). Further: nearly all actives have a fitted effect of over 50% in size. Further: potency means the concentration at half of the fitted maximal effect. On activity change, negative = cytotoxicity: top concentration of the series differs between compounds. The procedure, abridged: as §1
Assay [15] can be described thus: qHTS RealTime-Glo MT Cell Viability Assay in HEK293 cells - 8 hour (AID 1224887). Further: nearly all actives have a fitted effect of over 50% in size. Further: potency means the concentration at half of the fitted maximal effect. On activity change, negative = cytotoxicity: top concentration of the series differs between compounds. The procedure, abridged:
as §2

A short description of assay [16]: A CellTox Green Cytotoxicity Assay to monitor cytotoxicity in HEK293 cells - 16 hour (AID 1224888). Further: nearly all actives have a fitted effect of over 35% in size. Further: potency means the concentration at half of the fitted maximal effect. The procedure, abridged:
as §3

A short description of assay [17]: qHTS RealTime-Glo MT Cell Viability Assay in HepG2 cells - 0 hour (AID 1224889). Further: nearly all actives have a fitted effect of over 50% in size. The procedure, abridged:
as §5

A short description of assay [18]: qHTS assay to identify small molecule antagonists of the estrogen receptor alpha (ER-alpha) signaling pathway using the BG1 cell line in the presence of 0.1 nM 17-beta-estradiol - cell viability counter screen (AID 1259241). Further: nearly all actives have a fitted effect of over 40% in size. Further: potency means the concentration at half of the fitted maximal effect. An outline of the steps: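 Live-cell protease activity (CellTiter-Fluor fluorescence, 30 min) was read in the same wells after VM7Luc4E2 cells had been exposed to compounds with 0.1 nM 17beta-estradiol for 22 hr at 37C.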

Assay [19] in a line: A CellTox Green Cytotoxicity Assay to monitor cytotoxicity in HEK293 cells - 32 hour (AID 1224881). Further: nearly all actives have a fitted effect of over 40% in size. Further: potency means the concentration at half of the fitted maximal effect. An outline of the steps: as §3
Assay [20] is described as follows: A CellTox Green Cytotoxicity Assay to monitor cytotoxicity in HepG2 cells - 8 hour (AID 1224890). Further: nearly all actives have a fitted effect of over 45% in size. Further: potency means the concentration at half of the fitted maximal effect. An outline of the steps:
as §4

“And” between values parts separate entries of the source, which are not always exact repeats. Equal entries are not always repeated. Values without a mark were called inactive. Inconclusive results are not listed. The source made the active and inactive calls. The call rests on the fitted dose curve; in most records, active means well fitted curve in the direction sought with a large enough effect in the repeat runs; inconclusive means weak or mixed curves; inactive means no such curve, though single readings can be large; an effect the other way counts as inactive or inconclusive.
On the % scale 0 is the no-effect control and ±100 the full control effect.

For `CCCCCCCCCCc1ccccc1`, the Potency entry in [1], in assay [2], in assay [4], in assay [5], in assay [6] and in [7] was “inactive” throughout. Besides, the Potency entry in assay [8], in assay [9], in [10], in [11], in assay [12] and in assay [13] was “inactive” throughout. The Potency result in assay [14], in [15], in [16], in [17] and in assay [18] was “inactive” throughout. The max response in assay [3] is -5.33%.
As for `O=C1c2c(O)ccc(O)c2C(=O)c2c(NCCNCCO)ccc(NCCNCCO)c21`, the Potency in assay [1] is 0.848 µM (active); in assay [3], 0.019 µM (active); in assay [6] it was 8.49 µM (active); in assay [13], 19 µM (active); in [14], 0.0601 µM (active). The Potency entry in assay [2], in assay [4], in assay [5], in [7], in assay [8] and in assay [9] was “inactive” in each case. The Potency entry in assay [19], in [10], in assay [11], in [12], in assay [16] and in assay [17] was “inactive” in each case.
Take `O[C@@H](c1cc(C(F)(F)F)nc2c(C(F)(F)F)cccc12)[C@H]1CCCCN1`: the Potency is 7.56 µM (active) in assay [1]; 23.9 µM (active) in assay [2]; 8.49 µM (active) in [3]; 26.8 µM (active) in [4]; 23.9 µM (active) in assay [5]; 13.4 µM (active) in assay [6]. Further, the Potency was 21.3 µM (active) in assay [7]; 15.1 µM (active) in assay [8]; 23.9 µM (active) in assay [19]; 19 µM (active) in [11]; 21.3 µM (active) in [13]; 7.56 µM (active) in assay [14]. Also, the Potency in assay [15] is 7.56 µM (active); in assay [20], 26.8 µM (active). The Potency result in assay [9], in assay [10] and in assay [18] was “inactive” each time.
`Cc1cc(=O)[nH]c(=O)[nH]1`: the Potency entry in assay [1], in assay [2], in assay [4], in assay [5], in assay [6] and in [7] was “inactive” throughout. For the same compound, the Potency entry in assay [8], in assay [9], in assay [19], in assay [10], in assay [11] and in assay [12] was “inactive” each time. For the same compound, the Potency entry in assay [13], in assay [15], in assay [16], in assay [17], in assay [20] and in [18] was “inactive” each time. For the same compound, in [3], the max response is -0.154%.
As to `O=C1c2c(O)ccc([N+](=O)[O-])c2C(=O)c2c([N+](=O)[O-])ccc(O)c21`, the Potency was 13.7 µM (active) in [1]; 13.7 µM (active) in assay [2]; 24.3 µM (active) in assay [3]; 43.2 µM (active) in assay [9]; 24.3 µM (active) in assay [13]; 19.3 µM (active) in assay [14]. For the same compound, the results for the Potency in [15] and in [18] were 7.69 µM (active) and 30.4 µM (active), respectively. In addition, the Potency entry in [4], in assay [5], in assay [7], in assay [8], in assay [19] and in assay [11] was “inactive” each time. For the same compound, the Potency entry in assay [12] and in [16] was “inactive” in each case.
As to `Cc1c(-c2ccc(O)cc2)n(Cc2ccc(OCCN3CCCCCC3)cc2)c2ccc(O)cc12`, the Potency is 2.68 µM (active) in assay [1]; 23.9 µM (active) in [2]; 3.38 µM (active) in assay [3]; 21.3 µM (active) in [4]; 23.9 µM (active) in [5]; 9.52 µM (active) in assay [6]. Besides, the Potency in [7] was 19 µM (active); in [8], 8.49 µM (active); in [19] it was 19 µM (active); in [11] it was 10.7 µM (active); in assay [13], 23.9 µM (active); in [14], 2.68 µM (active). Also, the Potency in [15] is 2.39 µM (active); in [16] it was 23.9 µM (active). Also, the Potency result in assay [9], in assay [10] and in assay [17] was “inactive” in each case.
For the compound `Nc1ccc2cc3ccc(N)cc3nc2c1`, the Potency is 6.16 µM (active) and 9.52 µM (active) in [1]; 436 nM (active) and 2.13 µM (active) in assay [3]; 43.6 µM (active) and 21.3 µM (active) in assay [4]; 49 µM (active) and 21.3 µM (active) in [5]; 49 µM (active) and 23.9 µM (active) in assay [7]; 49 µM (active) and 21.3 µM (active) in [8]. In addition, the Potency in assay [19] was 43.6 µM (active) and 21.3 µM (active); in assay [10] it was 49 µM (active) and 23.9 µM (active); in [11], 49 µM (active) and 21.3 µM (active); in assay [12] it was 49 µM (active) and 21.3 µM (active); in assay [14], 2.45 µM (active) and 3.01 µM (active); in assay [15], 24.5 µM (active). Besides, the Potency in [16] is 49 µM (active) and 21.3 µM (active); in assay [20] it was 49 µM (active) and 21.3 µM (active). Further, the Potency result in [2], in assay [9] and in [17] was “inactive” throughout.
Take `C=CC(=C)CC/C=C(\C)CCC=C(C)C`: the activity change, negative = cytotoxicity in [1] was -2.14% [at 15.8 µM]; in assay [9], -0.65% [at 15.8 µM]; in assay [14] it was -7.54% [at 15.8 µM]; in [15], -9.22% [at 15.8 µM]; in assay [17], 8.34% [at 15.8 µM]; in assay [18], 2.52% [at 19 µM]. In addition, in [2], the viability change, negative = cytotoxic was 1.83% [at 15.8 µM]. Further, the max response in assay [3] was -13.5%. Further, the activity change in [4] was 0.574% [at 15.8 µM, active compounds read high]; in assay [16] it was 2.36% [at 15.8 µM, active compounds read high]. For the same compound, the cytotoxicity increase is 1.01% [at 15.8 µM] in assay [5]; -0.316% [at 15.8 µM] in [8]; 1.9% [at 15.8 µM] in assay [19]; 2.06% [at 15.8 µM] in assay [11]; 0.0594% [at 15.8 µM] in [12]; 2.8% [at 15.8 µM] in assay [20]. In addition, the activity change, negative = cytotoxic in assay [6] is -2.56% [at 15.8 µM]; in assay [13], 1.17% [at 15.8 µM]. In addition, in [7], the cytotoxicity was -0.282% [at 15.8 µM].
In the case of `CCc1ccc(C)nc1`, the Potency result in assay [1], in assay [2], in assay [4], in [5], in [6] and in [7] was “inactive” throughout. Besides, the Potency result in assay [8], in assay [9], in assay [10], in assay [11], in assay [12] and in assay [13] was “inactive” throughout. The Potency entry in [14], in assay [15], in assay [16], in assay [17], in [20] and in assay [18] was “inactive” in each case. Moreover, in assay [3], the max response is -9.25%.
Take `Clc1nc2ccccc2s1`: the Potency entry in assay [1], in assay [2], in [4], in assay [5], in assay [6] and in [7] was “inactive” throughout. In addition, the Potency result in assay [8], in assay [9], in assay [10], in assay [11], in assay [12] and in [13] was “inactive” each time. For the same compound, the Potency entry in assay [14], in assay [15], in assay [17], in assay [20] and in assay [18] was “inactive” in each case. The max response in assay [3] is -10.6%.
